Shown are actives, neighbours in structure and some others; about 5.7% of the full set was active somewhere.
FAS TE block: blocks the thioesterase domain of human fatty acid synthase. inhibition, % at 15 µM. actives 0.67% (n = 360,000). recombinant FAS-TE, OMFH fluorogenic substrate, fluorescence endpoint. P49327;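 active means compounds whose normalised, plate-corrected inhibition of enzyme fluorescence in the single-dose primary screen is 50% or more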
GRIN3A LBD mod: modulators (binders) of human NR3A ligand-binding domain | Tm shift relative to glycine control, % at 25 µM | NR3A LBD differential scanning fluorimetry, Tm shift; 0% = protein alone, 100% = glycine-bound protein | actives 2.5% (n = 340,000);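 active means melting temperature shift of at least 10% of the positive control shift, at one fixed dose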
MPTP inh: permeability transition pore inhibition; isolated mouse mitochondria, Ca2+ swelling absorbance, 30 min; inhibition, % at 10 µM; AID 602449; actives 1.4% (n = 360,000);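 active means inhibition of 50% or more, scaled per plate between neutral and stimulator controls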
Myeloid diff 2: compounds promoting myeloid differentiation; calls only at 10 µM; actives 1% (n = 360,000); AID 624256; ER-HoxA9 myeloid progenitors, lysozyme-GFP differentiation, flow cytometry;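 active means normalized GFP-positive differentiation at or above the plate's own cutoff, the solvent-only control mean plus 3 SD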;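 further: cells exposed to compound for four days before flow analysis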
rCAG binder-1: molecules binding r(CAG) RNA repeats; r(CAG) RNA repeat, TO-PRO-1 dye displacement fluorescence; inhibition, % at 3 µM; actives 1.3% (n = 370,000);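 active means inhibition above the plate cutoff, the mean of all test compounds on that plate plus 3 SD, cut at about 35% in these data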;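 further: higher means more dye released from RNA so lower well fluorescence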
rCAG bind conf: r(CAG) RNA repeat binding, confirmation; inhibition, % at 3 µM; shares compounds with rCAG binder-1; AID 652065; TO-PRO-1 dye displacement fluorescence; actives 70% (n = 4,300);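 active means inhibition above a per-plate cutoff, the mean inhibition of sample wells plus 3 SD, cut at about 35% in these data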;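 further: loss of TO-PRO-1 fluorescence as compound displaces dye from 1x1 AA loop RNA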
DNA CAG counter: disrupts DNA CAG TO-PRO-1 complex, flagging rCAG hits; shares compounds with rCAG binder-1; d(CAG) DNA oligo TO-PRO-1 dye displacement, fluorescence; inhibition, % at 3 µM; actives 94% (n = 4,300); AID 652068;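 active means inhibition above its plate's cutoff, the mean test-well inhibition plus 3 SD, cut at about 4.8% in these data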;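 further: hits displace the dye from DNA and so lower well fluorescence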
DNA CAG DR: counter-screen for rCAG binders: inhibitors of DNA CAG TO-PRO-1 complex; shares compounds with rCAG binder-1; DNA CAG/GTC duplex TO-PRO-1 dye displacement fluorescence; IC50, µM; actives 20% (n = 250); AID 686960; in the data active means IC50 below about 10 µM
dCAG DNA bind: inhibits DNA CAG/GTC TO-PRO-1 complex, rCAG binder counter-screen; d(CAG) DNA duplex TO-PRO-1 dye displacement, fluorescence; AID 720649; shares compounds with rCAG binder-1; actives 80% (n = 30); IC50, µM
rCAG binder-2: molecules binding r(CAG) RNA repeats, late stage dose response. shares compounds with rCAG binder-1. r(CAG) RNA TO-PRO-1 dye displacement, fluorescence. IC50, µM. actives 100% (n = 30). AID 720651
Hits are given with their value; - = inactive; ? = inconclusive; . = not tested or not shown; + = active, no number. Unless noted, how the calls were made is not given here.

SMILES	FAS TE block	GRIN3A LBD mod	MPTP inh	Myeloid diff 2	rCAG binder-1	rCAG bind conf	DNA CAG counter	others
Cc1ccc(C(=O)O)cc1NC(=S)NC(=O)c1ccc(-c2ccccc2)cc1	-	-	-	-	55	67	20
COc1ccc(-n2c(O)c(/C=N/NS(=O)(=O)c3ccc(C)cc3)c3ccccc3c2=O)cc1OC	-	-	-	?	66	59	24
CN(C)CCCN(Cc1ccccc1)C(=S)Nc1ccc(SC(F)F)cc1	-	-	-	-	-	.	.
O=C(NC1CC1)c1c[nH]c2ccc(S(=O)(=O)Nc3cccc(C(F)(F)F)c3)cc2c1=O	-	11	-	-	36	-	6.0
O=C(O)c1cc(NS(=O)(=O)c2ccc(F)cc2)cc(NS(=O)(=O)c2ccc(F)cc2)c1	-	-	-	-	-	.	.
c1cncc(Nc2nc(-c3cccnc3)cs2)c1	-	-	-	-	-	.	.
CCOC(=O)c1c(NS(=O)(=O)c2cccc(OC)c2)sc2c1CCC2	-	-	-	-	59.9	68.6	22.7
COc1ccccc1NS(=O)(=O)c1ccc(C)c(C(=O)Nc2ccc(S(=O)(=O)Nc3onc(C)c3C)cc2)c1	-	-	-	-	63	57	22
Cc1nnc(NC(=O)Nc2cccc(Cl)c2)s1	-	-	-	-	50	-	12
CCCCCN1CCCCC(NC(=O)c2ccccc2OC)C1=O (configuration not stated)	.	.	.	.	-	.	.
Cc1cc(N)ccc1NC(=O)CN1CCCC1	-	-	-	-	-	.	.
CC1(C)Cc2c(cnn2-c2ccccc2)-c2c1c1ccccc1n2CC(O)CBr (configuration not stated)	-	-	-	-	-	.	.
CO[C@H]1/C=C/O[C@@]2(C)Oc3c(C)c(O)c4c(O)c(c(C=NN5CCN(C)CC5)c(O)c4c3C2=O)NC(=O)/C(C)=C\C=C\[C@H](C)[C@H](O)[C@@H](C)[C@@H](O)[C@@H](C)[C@H](OC(C)=O)[C@@H]1C	-	-	-	-	82.6	73.8	43.9
Cc1nccn1-c1ccc(NC(=O)[C@@H](Cc2ccccc2)NC(=O)[C@H]2O[C@@H](n3ccc(=O)[nH]c3=O)[C@H](O)[C@@H]2O)cc1	.	.	.	.	-	.	.
CN(C)c1ccc(-c2noc(C3CCN(S(=O)(=O)c4cccc(C(=O)O)c4)CC3)n2)cc1	-	-	-	-	65.4	67.6	32.0
Cc1ccc(S(=O)(=O)N2CCN(C(=O)COC(=O)/C=C/c3ccccc3[N+](=O)[O-])CC2)c(C)c1	-	-	-	-	-	.	.
CC(=O)C1=C(C)N(Cc2ccc(Br)cc2)C(=S)NC1c1cccc(F)c1 (configuration not stated)	.	.	.	.	-	.	.
COC(=O)c1sccc1NC(=O)CSc1ccccc1NS(=O)(=O)c1ccccc1Cl	-	-	-	-	35.5	61.9	19.9
COc1cccc(CNc2nc(NCC3CC3)nc3ccsc23)c1	-	.	-	?	-	.	.
O=C(O)CN1C(=O)/C(=C\c2ccccc2OCc2ccccc2)SC1=S	-	.	-	-	73	73	33	DNA CAG DR=-
Cc1cc(NS(=O)(=O)c2ccc(NC(=O)/C=C/c3c(F)cccc3Cl)cc2)nc(C)n1	-	-	-	-	43.1	-	8.7
CCC(C(=O)Nc1ccccc1N1CCCC1)c1ccccc1Cl (configuration not stated)	.	.	.	.	-	.	.
COc1ccc(Cl)cc1NC(=O)[C@@]1(CC(=O)O)CC(/C=C/c2ccccc2)=NO1	-	-	-	-	38	36	8.2
Cc1cccc(-n2ccc(=O)c(C(=O)Nc3ccc(S(=O)(=O)Nc4nccs4)cc3)n2)c1	-	-	-	+	65.0	-	6.0
O=C(/C=C/c1cccs1)Nc1sc2c(c1C(=O)O)CCCC2	-	-	-	-	53.0	-	6.7
SMILES	FAS TE block	GRIN3A LBD mod	MPTP inh	Myeloid diff 2	rCAG binder-1	rCAG bind conf	DNA CAG counter	others
CC(=O)OCC1OC(n2cc(F)c(=O)[nH]c2=O)C(OC(C)=O)C1OC(C)=O (configuration not stated)	-	-	-	?	-	.	.
Cc1cccc(N2CCN(C(=O)c3cn(C)c(=O)c4c3c3ccccc3n4C)CC2)c1C	-	-	-	-	.	.	.
CCOC(=O)c1cccc(NC(=O)CN(C)S(=O)(=O)c2ccc(Br)s2)c1	.	.	.	.	-	.	.
O=C(O)c1ccccc1-c1ccccc1C(=O)Nc1ccc2c(c1)CCC2	-	-	-	-	-	.	.
C=C1C(C(=O)Nc2ccccc2)C1C(=O)Nc1ccccc1 (configuration not stated)	-	-	-	-	-	.	.
Cc1ccc(S(=O)(=O)/N=C(/Sc2ccccc2C(=O)O)c2ccccc2)cc1	-	-	-	-	-	.	.
COc1ccc(CC(N)c2csc(NC(=O)Nc3ccccc3-c3ccccc3)n2)cc1 (configuration not stated)	-	.	-	-	-	.	.
COc1ccc(C)cc1Nc1n[n+](-c2ccccc2)c(-c2ccc(OC)c(OC)c2OC)s1	-	-	-	-	-	.	.
COC(=O)C1=C(O)/C(=C\c2ccc(CNS(=O)(=O)c3ccccc3)o2)N=C1C	-	-	-	-	-	.	.
C[C@H]1O[C@@H](n2c3ccc(Cl)cc3c3ccc4c5cc(Cl)ccc5[nH]c4c32)[C@H](O)[C@H](O)[C@H]1O	.	.	.	.	77.6	54.4	42.5
C[C@H](CO)N1C[C@H](C)[C@@H](CN(C)S(=O)(=O)c2ccc(F)cc2)Oc2ncc(Br)cc2C1=O	.	.	.	.	-	.	.
CCOC(=O)Nc1sc2c(c1C(=O)OCC)CCC2	-	-	-	-	-	.	.
Cc1cc(-c2nc3cccnc3s2)ccc1NS(=O)(=O)c1ccc2c(c1)OCCO2	-	-	-	-	38	47	14
O=C(O)CN1C(=O)/C(=C\c2ccccc2OCc2ccc(F)cc2)SC1=S	-	-	-	-	84	72	31	DNA CAG DR=-
O=C(Nc1sc2c(c1C(=O)O)CCCCC2)c1ccccc1F	-	-	-	-	35.5	-	-
NS(=O)(=O)c1ccc(CCNCc2cc(Cl)ccc2OCc2ccccc2)cc1	-	-	-	-	-	.	.
Cc1cccc(-n2nc(C)c3c(C(=O)O)cc(-c4cccs4)nc32)c1	-	-	-	-	80.8	73.6	33.7	DNA CAG DR=6.32;dCAG DNA bind=1.41;rCAG binder-2=0.578
CC(=O)NS(=O)(=O)c1ccc(NS(=O)(=O)c2ccc3ccccc3c2)cc1	-	-	-	-	-	.	.
COc1cc(Br)cc(/C=C/c2ccc3cccc(O)c3n2)c1O	-	34	-	-	36	-	13

Assay outcomes from PubChem.
